# Screening results deposited in PubChem BioAssay by National Center for Advancing Translational Sciences (NCATS).
# A selection: hits, their analogues and other compounds. The true share with any hit is near 7.5%.
# ELG1 genotoxic = induces genotoxicity in HEK293T cells with luciferase-tagged ELG1; HEK293T ELG1-luciferase reporter, luminescence, 16 h; Potency, µM (series often up to 46 µM), without a hit: at the top dose activity change, positive = activation, actives largely listed as activators; 330,000 compounds, 1.3% hits; AID 504466; also: % of control where 0% means no effect; nearly all actives have a fitted effect of over 60% in size
#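 Screening used a luciferase reporter fused to human ELG1 in HEK293T cells. Luminescence was read on a CCD plate imager after 16 hr exposure and 30 min ONE-Glo incubation.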
# Rab9 prom act = activators of Rab9 promoter | Potency, µM (series often up to 9.22 µM), without a hit: at the highest dose activation, negative = inhibition, hits mostly activators | 320,000 compounds, 2.8% hits | Huh7 Rab9 promoter-luciferase reporter, luminescence, 24 h; also: % of control where 0% means no effect; nearly all actives have a fitted effect of over 60% in size
#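 Luminescence read-out: Huh7 cells stably expressing Rab9-luciferase, treated 24 h with compound at 37 °C, then lysed with luciferase reagent for 10 min at ambient before reading.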
# FLuc modulator = counter-screen for miR-21 project: firefly luciferase inhibitors or activators | AID 588342 | Potency, µM (top dose mostly 57.5 µM), inactives show at the highest dose activity change, negative = inhibition, hits mostly inhibitors | purified FLuc, Km substrates, luminescence inhibition | P08659 | 360,000 compounds, 6.9% hits;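 also: plate controls were vehicle for no effect and reference inhibitor for full effect; nearly all actives have a fitted effect of over 55% in size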
# Target sequence (P08659 whole entry, looked up): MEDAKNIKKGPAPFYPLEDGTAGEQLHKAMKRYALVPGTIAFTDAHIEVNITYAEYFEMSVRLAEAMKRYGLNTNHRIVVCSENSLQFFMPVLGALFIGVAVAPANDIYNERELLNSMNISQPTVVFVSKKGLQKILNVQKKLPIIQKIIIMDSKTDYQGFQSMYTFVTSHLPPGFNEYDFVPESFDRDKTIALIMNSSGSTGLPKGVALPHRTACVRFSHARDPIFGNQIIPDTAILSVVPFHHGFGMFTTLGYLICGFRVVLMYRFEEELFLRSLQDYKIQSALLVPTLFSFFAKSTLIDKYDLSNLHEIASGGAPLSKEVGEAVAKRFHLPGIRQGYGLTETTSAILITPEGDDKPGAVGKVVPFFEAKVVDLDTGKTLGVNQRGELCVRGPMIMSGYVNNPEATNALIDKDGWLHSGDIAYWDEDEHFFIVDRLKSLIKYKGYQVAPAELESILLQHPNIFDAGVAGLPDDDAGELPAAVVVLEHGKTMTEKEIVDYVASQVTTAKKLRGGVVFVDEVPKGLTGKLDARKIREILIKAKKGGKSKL
#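 Biochemical qHTS of compounds, final roughly 60 µM downward over six points, against 10 nM purified firefly luciferase using Km concentrations of substrates (10 uM D-luciferin, 10 uM ATP) in Tris acetate pH 7.5 buffer; luminescence output.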
# SMN2 splice up = increases expression of the SMN2 splice variant; HEK293 SMN2-luciferase splicing reporter, luminescence, 30-36 h; Potency, µM (highest dose often 46.1 µM), inactives show top-dose activity change, positive = activation, actives largely listed as activators; 210,000 compounds, 2.8% hits; AID 1458; also: % of control where 0% means no effect; nearly all actives have a fitted effect of over 55% in size
#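 qHTS luciferase splicing reporter: luminescence rises when SMN2 exon 7 is included in transfected HEK293 cells. Compound exposure lasted 30-36 h at 37C, with 4.5 mM final sodium butyrate as control, followed by a ONE-Glo read.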
# Luc counter = counter-screen: inhibitors of Kinase-Glo firefly luciferase | Potency, µM (doses to about 38.3 µM), for the others: at the top dose activity change, negative = inhibition, actives largely listed as inhibitors | 200,000 compounds, 0.28% hits | Kinase-Glo luciferase, ATP luminescence, 8 min | AID 1379; also: % is scaled to controls: 0 for no effect and ±100 for the full control effect; nearly all actives have a fitted effect of over 60% in size
#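 Light output from Kinase-Glo luciferase with luciferin and 10 uM ATP in 50 mM imidazole pH 7.2, KCl, MgCl2, Tween 20, BSA; compound pin-delivered, 8-min ambient incubation, then luminescence read.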
# NPC1 prom act = activators of NPC1 promoter. Huh7 NPC1 promoter luciferase reporter, 24 h. Potency, µM (highest dose often 9.22 µM), inactives show top-dose activation, most hits filed as activators. 320,000 compounds, 2.4% hits. AID 485313; also: % of control where 0% means no effect; nearly all actives have a fitted effect of over 60% in size
#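 Readout is luciferase luminescence, reflecting NPC1 promoter activation in stably transfected Huh7 cells after 24 h compound exposure at 37 °C in reduced-serum medium with 10% FBS.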
# The depositor's hits bear a star; ? = inconclusive; nt = not tested or not shown; [ ] = remark or other dose. Calls follow the shape of the dose curve; as a rule, active = well fitted curve in the direction sought with a large enough effect; inconclusive = small, poorly fitted or top-dose-only effect, or another doubt; inactive = no such curve, though single readings can be large; an effect the other way counts as inactive or inconclusive. Potency is read from the fitted curve at half-maximal effect.
SMILES,ELG1 genotoxic,Rab9 prom act,FLuc modulator,SMN2 splice up,Luc counter,NPC1 prom act
Cc1[nH]c2ccccc2c1N=Nc1cccc(C(=O)O)c1,18.7%,2.24µM*,10.7µM*,12.6µM*,5.2%,3.16µM*
CCOc1ccc(CCNC(=O)CCn2c(=O)c3cccn3c3ccc(F)cc32)cc1OCC,nt,nt,-11.1%,nt,nt,nt
Fc1ccccc1/C=N/Nc1ncnc2ccccc12,?,3.16µM*,1.69µM*,11.2µM*,-8.2%,14.8%
CCC1=C(c2ccc(C)cc2)S(=O)(=O)N=C1N1CCC(C(=O)N2CCCCC2)CC1,nt,nt,-2.2%,nt,nt,nt
O=C(CC(Nc1ccc(F)cc1)C(=O)O)c1ccccc1 (stereo not drawn),1.03µM*,1.26µM*,1.07µM*,12.6µM*,-11.8%,1.12µM*
O=[N+]([O-])c1nn(-c2ccc3c(c2)OCCO3)n(O)c1=NC1CCCC1,?,?,-11.1%,-15.3%,-20.4%,7.8%
CC1(c2nnc(Cc3ccccc3)o2)CC(c2ccccc2[N+](=O)[O-])=NO1 (stereo not drawn),-0.1%,2.4%,-0.7%,nt,nt,-3.7%
Cn1ncc2c(Nc3ccc4ccccc4c3)ncnc21,?,3.16µM*,10.7µM*,nt,nt,?
CCOCCCNc1ncnc2c1cnn2-c1ccc(C)c(C)c1,nt,nt,10.7µM*,nt,nt,nt
O=C(NNc1nc(-c2ccccc2)cs1)c1ccco1,11.2%,-0.4%,?,23.4%,-0.2%,3.0%
Cc1ccc2nc(SCC(=O)Nc3ncccn3)[nH]c2c1,0.5%,14.8%,-15.8%,nt,nt,-0.8%
Cn1cccc1C(=O)OCc1ccc(C(C)(C)C)cc1,?,?,10.7µM*,nt,nt,-34.7%
CCCn1c(=O)c(C#N)cn(C2CC2)c1=O,0.1%,-6.0%,0.2%,nt,nt,-0.2%
CC1=NN(C(N)=S)C(=O)C1N=Nc1cccc([N+](=O)[O-])c1 (stereo not drawn),2.3%,?,12µM*,nt,nt,3.55µM*
Cc1ccc2oc(C(=O)N3CCC(C(N)=O)(N4CCCCC4)CC3)c(C)c2c1,-2.2%,-0.3%,-1.0%,nt,nt,-1.1%
COc1ccc(C(=O)NNC(=S)NC(=O)/C=C/c2cccs2)cc1,20.6µM*,3.55µM*,2.69µM*,nt,?,3.55µM*
COc1ccc2oc(=O)c(C(=O)N3CCN(c4ccccc4)CC3)cc2c1,27.7%,2.8%,?,15.1%,-3.6%,2.8%
S=C(N/N=C/c1ccc2ncccc2c1)Nc1cccnc1,-5.5%,-4.9%,6.75µM*,-10.4%,-7.8%,-11.5%
Cn1c(=O)n(CCOc2ccccc2Cl)c2ccccc21,?,4.47µM*,23.9µM*,?,-0.4%,?
COc1ccccc1CNC(=O)COC(=O)c1ccc(-n2cnnn2)cc1,6.1%,3.6%,-1.1%,nt,nt,-3.4%
O=[N+]([O-])c1ccc(S(=O)(=O)NCc2nc3cccnc3n2Cc2ccccc2Cl)cc1,nt,nt,-10.3%,nt,nt,nt
Cc1nc(CC(=O)Nc2ccc(C(N)=O)cc2)cs1,nt,nt,0.9%,-26.0%,nt,nt
Cc1cccc(N2CCN(c3ccc4cc(S(=O)(=O)N5CCC(C)CC5)ccc4n3)CC2C)c1 (stereo not drawn),nt,nt,-3.4%,nt,nt,nt
CC(C)(C)c1ccc(COC(=O)CN2C(=O)NC3(CCCC3)C2=O)cc1,-2.8%,-2.5%,2.3%,nt,nt,8.6%
Cc1c(CCC(=O)N[C@@H](C)C(=O)O)c(=O)oc2c(C)c3oc4c(c3cc12)CCCC4,1.4%,-1.3%,?,nt,nt,-1.3%
SMILES,ELG1 genotoxic,Rab9 prom act,FLuc modulator,SMN2 splice up,Luc counter,NPC1 prom act
Nc1ccc(Oc2ccc3c(c2)C(=O)N(CC2CCCO2)C3=O)cc1 (stereo not drawn),?,?,9.53µM*,nt,nt,?
O=C(OCc1ccc([N+](=O)[O-])cc1)c1ccc2ccccc2n1,3.3%,-1.5%,-13.1%,nt,nt,0.2%
CSc1nc(-c2ccc(Cl)cc2)nn1C(=O)c1ccccc1,17.1%,?,10.7µM*,nt,nt,24.7%
COc1ccc(-n2nc([N+](=O)[O-])c(=NCc3ccc4c(c3)OCO4)n2O)cc1,?,?,?,?,-1.5%,2.24µM*
O=C(O)c1cc2c(s1)-c1ccccc1CC2,1.7%,7.9%,-15.9%,-13.3%[1.84 µM],1.2%,1.6%
O=C(Oc1cccc(/C=N/Nc2nc(Nc3ccccc3)nc(N3CCOCC3)n2)c1)c1ccco1,-0.3%,0.0%,7.57µM*,19.3%,-1.0%,6.6%
CC(C)Oc1ccc(C2CC(=O)N(c3ccc(C(=O)O)cc3)C2=O)cc1 (stereo not drawn),0.0%,0.2%,-7.1%,nt,-0.9%,-2.2%
c1ccc(-n2nnc3ccccc32)cc1,1.0%,-0.7%,-19.9%,nt,nt,7.1%
Cc1ccc(C2=NN(CC(=O)NCCc3ccc(Cl)cc3)C(=O)CC2)cc1,nt,nt,-12.3%,nt,nt,nt
O=C(N/N=C/c1ccc[nH]1)c1ccc([N+](=O)[O-])cc1,2.4%,-7.6%,15.1µM*,-10.1%[1.84 µM],-2.0%,-1.7%
Cc1nc2ccccc2n1CCCOc1ccccc1,13.8%,17.0%,10.7µM*,-26.0%,-0.8%,12.1%
NC(=O)[C@H]1CC2(CC(c3cccc(NC(=O)COc4ccc(Cl)cc4)c3)=NO2)CN1C(=O)c1ccccc1C(=O)c1ccccc1 (stereo partly drawn),-11.2%,-3.9%,?,nt,nt,-3.2%
COc1ccccc1C(=O)NNC(=O)c1ccc(Br)cc1,8.2%,5.5%,13.5µM*,nt,nt,19.5%
CCOc1ccccc1NC(=O)N1CC(C)Oc2ccc(Cl)cc21 (stereo not drawn),nt,nt,0.0%,nt,nt,nt
COc1cccc(NC(=O)c2csc3c2CCCCC3)c1,nt,nt,10.7µM*,12.6µM*,nt,nt
Cc1ccc(OCCOc2ccc(Cl)cc2Cl)c([N+](=O)[O-])n1,?,26.9%,16.9µM*,-14.0%[1.84 µM],-0.4%,?
COc1ccc(NC(=O)c2sc3nc4c(cc3c2N)CN(C(C)C)CC4)c(OC)c1,nt,nt,-10.0%,-58.5%,nt,nt
COc1ccc(-c2cc(C(F)(F)F)nc(SCCC(=O)Nc3ccc(NC(C)=O)cc3)n2)cc1,nt,nt,-0.5%,4.5%,nt,nt
COC(=O)c1cc(Cl)ccc1NC(=O)Cn1c(C)cc(C)c(C#N)c1=O,nt,nt,-3.1%,1.7%,nt,nt
O=C(CSc1nnc(NC(=O)c2ccco2)s1)Nc1ccccc1,14.6%,1.1%,21.3µM*,?,-3.2%,13.5%
Cc1ccc(OCCn2c(=O)n(C)c3ccccc32)cc1,?,2.82µM*,10.7µM*,nt,-6.4%,3.16µM*
Cc1cccc(/C(N)=N/OC(=O)Cc2ccccc2)c1,?,19.5%,15.1µM*,10.7%,-3.2%,14.0%
CC(=O)c1ccc(NC(=O)Cn2c(-n3nc(C)cc3C)nc(C)c(C)c2=O)cc1,nt,nt,-9.9%,nt,nt,nt
O=c1ccc2cc(S(=O)(=O)N3CCOCC3)ccc2o1,0.4%,2.0%,8.9%,7.94µM*,1.1%,-3.6%
Cc1oc(-c2ccc(C(=O)NCc3ccccc3F)cc2)nc1COc1ccccc1,nt,nt,-1.5%,nt,nt,nt
COCCNc1nc(-c2cc3ccccc3o2)cs1,?,1µM*,1.51µM*,3.16µM*,2.8%,1.58µM*
CCOCCn1cnc2sc(C(=O)Nc3nc(C)c(C(=O)OCC)s3)c(C)c2c1=O,12.0%,1.9%,2.39µM*,-11.6%,-2.0%,-9.1%
